Measurements published in PubChem BioAssay (NCI).
Compounds without any hit were thinned out: in the full panel of roughly 79,000, 15% have a hit. Values without a mark were called inactive. Active and inactive are the calls of the source. Cut-off read from the data, not from the text of the source: active = growth inhibition above about 70%; inactive = the rest.

Legend:
[1] = NCI Yeast Anticancer Drug Screen. Data for the rad52 strain (AID 147);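 note: 0% = growth of vehicle-treated control cultures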; settings: S. cerevisiae rad52 mutant growth inhibition, active compounds read high
How it was run: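 Genetically altered yeast (DNA damage repair defect) treated with compound; inhibition calculated relative to vehicle.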

[2] = NCI Yeast Anticancer Drug Screen. Data for the wt1 strain (AID 149);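 note: 0% = growth of vehicle-treated wt1 cultures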; settings: S. cerevisiae wt1 strain (SPY 50644) growth inhibition, active compounds read high
How it was run: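 Using yeast strain wt1, compound-induced growth inhibition was determined against vehicle-treated cultures.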

[3] = NCI Yeast Anticancer Drug Screen. Data for the rad50EPP+ strain (AID 151);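 note: 0% = growth of vehicle-treated control cultures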; settings: S. cerevisiae rad50 mutant strain, active compounds read high
How it was run: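 Strain rad50EPP+; compound exposure; % growth inhibition vs vehicle.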

[4] = NCI Yeast Anticancer Drug Screen. Data for the mgt1 strain (AID 153); settings: S. cerevisiae mgt1 mutant growth inhibition, active compounds read high
How it was run: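 Read-out: yeast growth inhibition vs vehicle control. Strain mgt1, drawn from a panel altered in DNA damage repair or cell cycle control.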

[5] = NCI Yeast Anticancer Drug Screen. Data for the rad50 strain (AID 155);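 note: 0% = growth of vehicle-only cultures of the same strain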; settings: S. cerevisiae rad50 strain growth inhibition, active compounds read high
How it was run: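 Relative growth inhibition (compound vs vehicle) was measured in yeast with a defined repair-gene alteration.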

[6] = NCI Yeast Anticancer Drug Screen. Data for the mec2-1 strain (AID 157); settings: S. cerevisiae mec2-1 strain, active compounds read high
How it was run: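 Cells of the genetically defined mec2-1 yeast strain are incubated with test compound. Inhibition of growth is calculated against vehicle-treated controls.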

[7] = NCI Yeast Anticancer Drug Screen. Data for the rad14 strain (AID 159);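 note: 0% = growth of vehicle-treated control cultures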; settings: S. cerevisiae rad14 strain growth inhibition, active compounds read high
How it was run: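 Screen for anticancer potential: a yeast strain altered in DNA damage repair is grown with compound, and reduced growth is quantified against vehicle controls.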

[8] = NCI Yeast Anticancer Drug Screen. Data for the sgs1 mgt1 strain (AID 161);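 note: 0% = growth of cultures given vehicle only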; settings: S. cerevisiae sgs1 mgt1 strain, active compounds read high
How it was run: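 Genetically altered yeast, compound exposure, growth inhibition relative to vehicle.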

[9] = NCI Yeast Anticancer Drug Screen. Data for the CLN2oe strain (AID 163);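 note: 0% = growth of vehicle-only control cultures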; settings: S. cerevisiae CLN2oe strain, active compounds read high
How it was run: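 Strain altered in cell-cycle control, incubated with compound; growth compared to solvent-treated controls.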

[10] = NCI Yeast Anticancer Drug Screen. Data for the cln2 rad14 strain (AID 165);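 note: 0% = growth equal to vehicle treated cultures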; settings: S. cerevisiae cln2 rad14 strain, active compounds read high
How it was run: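 The screen exposed genetically defined yeast (cln2 rad14) to test compounds and scored growth inhibition relative to vehicle-treated controls.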

[11] = NCI Yeast Anticancer Drug Screen. Data for the bub3 strain (AID 167); settings: S. cerevisiae bub3 mutant strain, active compounds read high
How it was run: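 Screening used yeast with an engineered genetic alteration affecting cell cycle control. Compound-exposed cultures were compared with vehicle cultures, and reduced growth was taken as inhibition.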

[12] = NCI Yeast Anticancer Drug Screen. Data for the wt2 strain (AID 169);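 note: 0% = growth of vehicle-treated yeast cultures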; settings: S. cerevisiae wt2 strain growth inhibition, active compounds read high
How it was run: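 Steps: yeast strain treated with compound; growth recorded; inhibition calculated relative to cultures given vehicle alone.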

[13] = NCI Yeast Anticancer Drug Screen. Data for the mlh1 strain (AID 171);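 note: 0% = growth of vehicle-treated control cultures of the same strain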; settings: S. cerevisiae mlh1 strain growth inhibition, active compounds read high
How it was run: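 Yeast screen: mutant strain plus compound, growth scored against vehicle control wells.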

[14] = NCI Yeast Anticancer Drug Screen. Data for the sgs1 strain (AID 173);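 note: 0% = growth of vehicle-only control cultures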; settings: S. cerevisiae sgs1 mutant, active compounds read high
How it was run: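 Inhibition of yeast growth served as the measure. The mutant strain was treated with each compound, and growth was normalised to cultures receiving vehicle alone.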

[15] = NCI Yeast Anticancer Drug Screen. Data for the mlh1 rad18 strain (AID 175); settings: S. cerevisiae mlh1 rad18 strain growth inhibition, active compounds read high
How it was run: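 Compound-treated yeast growth, normalised to vehicle controls. Strain bears defined DNA repair mutations.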

[16] = NCI Yeast Anticancer Drug Screen. Data for the rad18 strain (AID 177); settings: S. cerevisiae rad18 mutant growth inhibition, active compounds read high
How it was run: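 Inhibition values reflect reduced yeast growth compared with vehicle-treated controls, using a strain engineered with a DNA damage repair defect.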

[17] = at 5.0 µM (retest, dose inferred, filed as 0.5)
[18] = at 50.0 µM (retest, dose inferred, filed as 5.0)

## C/C1=C/C2OC(=O)C3(C)C2C(CC2(C)OC1=CC2=O)OC3(O)C(C)C (stereo unspecified)
[1]; at 1.2 µM
  growth inhibition: -27%
[1]; at 3.7 µM
  growth inhibition: -33%
[1]; at 11.0 µM
  growth inhibition: -32%
[1]; at 33.0 µM
  growth inhibition: -60%
[1]; at 100.0 µM
  growth inhibition: -39%
[2]; at 1.2 µM
  growth inhibition: -23%
[2]; at 3.7 µM
  growth inhibition: -29%
[2]; at 11.0 µM
  growth inhibition: -42%
[2]; at 33.0 µM
  growth inhibition: -16%
[2]; at 100.0 µM
  growth inhibition: -33%
[3]; at 1.2 µM
  growth inhibition: -9%
[3]; at 3.7 µM
  growth inhibition: -1%
[3]; at 11.0 µM
  growth inhibition: 32%
[3]; at 33.0 µM
  growth inhibition: 72% (active)
[3]; at 100.0 µM
  growth inhibition: 91% (active)
[4]; at 1.2 µM
  growth inhibition: -21%
[4]; at 3.7 µM
  growth inhibition: -18%
[4]; at 11.0 µM
  growth inhibition: 8%
[4]; at 33.0 µM
  growth inhibition: 68%
[4]; at 100.0 µM
  growth inhibition: 93% (active)
[5]; at 1.2 µM
  growth inhibition: -25%
[5]; at 3.7 µM
  growth inhibition: -29%
[5]; [17]
  growth inhibition: 16%
[5]; at 11.0 µM
  growth inhibition: -38%
[5]; at 33.0 µM
  growth inhibition: -57%
[5]; [18]
  growth inhibition: 21%
[5]; at 50.0 µM
  growth inhibition: 6.75%
[5]; at 100.0 µM
  growth inhibition: -47%
[6]; at 1.2 µM
  growth inhibition: -16%
[6]; at 3.7 µM
  growth inhibition: -27%
[6]; [17]
  growth inhibition: 18%
[6]; at 11.0 µM
  growth inhibition: -27%
[6]; at 33.0 µM
  growth inhibition: -18%
[6]; [18]
  growth inhibition: 24%
[6]; at 50.0 µM
  growth inhibition: -27.4%
[6]; at 100.0 µM
  growth inhibition: -24%
[7]; at 1.2 µM
  growth inhibition: -27%
[7]; at 3.7 µM
  growth inhibition: -20%
[7]; at 11.0 µM
  growth inhibition: -34%
[7]; at 33.0 µM
  growth inhibition: -39%
[7]; at 100.0 µM
  growth inhibition: -16%
[8]; [17]
  growth inhibition: 21%
[8]; [18]
  growth inhibition: 87% (active)
[8]; at 50.0 µM
  growth inhibition: 82.4% (active)
[9]; at 1.2 µM
  growth inhibition: 4%
[9]; at 3.7 µM
  growth inhibition: 22%
[9]; at 11.0 µM
  growth inhibition: 13%
[9]; at 33.0 µM
  growth inhibition: 0%
[9]; at 100.0 µM
  growth inhibition: 10%
[10]; [17]
  growth inhibition: 27%
[10]; [18]
  growth inhibition: 29%
[10]; at 50.0 µM
  growth inhibition: 7.4%
[11]; at 1.2 µM
  growth inhibition: -8%
[11]; at 3.7 µM
  growth inhibition: -19%
[11]; [17]
  growth inhibition: 22%
[11]; at 11.0 µM
  growth inhibition: -20%
[11]; at 33.0 µM
  growth inhibition: -35%
[11]; [18]
  growth inhibition: 16%
[11]; at 50.0 µM
  growth inhibition: -16.7%
[11]; at 100.0 µM
  growth inhibition: -28%
[12]; at 1.2 µM
  growth inhibition: 8%
[12]; at 3.7 µM
  growth inhibition: 21%
[12]; at 11.0 µM
  growth inhibition: 27%
[12]; at 33.0 µM
  growth inhibition: 79% (active)
[12]; at 100.0 µM
  growth inhibition: 91% (active)
[13]; at 1.2 µM
  growth inhibition: 21%
[13]; at 3.7 µM
  growth inhibition: 5%
[13]; at 11.0 µM
  growth inhibition: 31%
[13]; at 33.0 µM
  growth inhibition: 60%
[13]; at 100.0 µM
  growth inhibition: 90% (active)
[14]; at 1.2 µM
  growth inhibition: 5%
[14]; at 3.7 µM
  growth inhibition: -1%
[14]; at 11.0 µM
  growth inhibition: 26%
[14]; at 33.0 µM
  growth inhibition: 72% (active)
[14]; at 100.0 µM
  growth inhibition: 92% (active)
[15]; [17]
  growth inhibition: 24%
[15]; [18]
  growth inhibition: 32%
[15]; at 50.0 µM
  growth inhibition: -6.1%
[16]; at 1.2 µM
  growth inhibition: -6%
[16]; at 3.7 µM
  growth inhibition: -33%
[16]; at 11.0 µM
  growth inhibition: -38%
[16]; at 33.0 µM
  growth inhibition: -44%
[16]; at 100.0 µM
  growth inhibition: -37%

## Nc1ccc(S(=O)(=O)Nc2nc3c(c(=O)[nH]2)CCCC3)cc1
[1]; at 1.2 µM
  growth inhibition: 14%
[1]; at 3.7 µM
  growth inhibition: 18%
[1]; at 11.0 µM
  growth inhibition: 87% (active)
[1]; at 33.0 µM
  growth inhibition: 99% (active)
[1]; at 100.0 µM
  growth inhibition: 99% (active)
[2]; at 1.2 µM
  growth inhibition: 5%
[2]; at 3.7 µM
  growth inhibition: 31%
[2]; at 11.0 µM
  growth inhibition: 93% (active)
[2]; at 33.0 µM
  growth inhibition: 99% (active)
[2]; at 100.0 µM
  growth inhibition: 100% (active)
[3]; at 1.2 µM
  growth inhibition: 12%
[3]; at 3.7 µM
  growth inhibition: 47%
[3]; at 11.0 µM
  growth inhibition: 80% (active)
[3]; at 33.0 µM
  growth inhibition: 99% (active)
[3]; at 100.0 µM
  growth inhibition: 99% (active)
[4]; at 1.2 µM
  growth inhibition: 2%
[4]; at 3.7 µM
  growth inhibition: 0%
[4]; at 11.0 µM
  growth inhibition: 50%
[4]; at 33.0 µM
  growth inhibition: 98% (active)
[4]; at 100.0 µM
  growth inhibition: 99% (active)
[5]; at 1.2 µM
  growth inhibition: 21%
[5]; at 3.7 µM
  growth inhibition: 22%
[5]; [17]
  growth inhibition: 31%
[5]; at 11.0 µM
  growth inhibition: 93% (active)
[5]; at 33.0 µM
  growth inhibition: 99% (active)
[5]; [18]
  growth inhibition: 98% (active)
[5]; at 50.0 µM
  growth inhibition: 99.5% (active)
[5]; at 100.0 µM
  growth inhibition: 99% (active)
[6]; at 1.2 µM
  growth inhibition: 0%
[6]; at 3.7 µM
  growth inhibition: 4%
[6]; [17]
  growth inhibition: 28%
[6]; at 11.0 µM
  growth inhibition: 48%
[6]; at 33.0 µM
  growth inhibition: 99% (active)
[6]; [18]
  growth inhibition: 99% (active)
[6]; at 50.0 µM
  growth inhibition: 99.5% (active)
[6]; at 100.0 µM
  growth inhibition: 99% (active)
[7]; at 1.2 µM
  growth inhibition: 19%
[7]; at 3.7 µM
  growth inhibition: 33%
[7]; at 11.0 µM
  growth inhibition: 94% (active)
[7]; at 33.0 µM
  growth inhibition: 100% (active)
[7]; at 100.0 µM
  growth inhibition: 100% (active)
[8]; [17]
  growth inhibition: 44%
[8]; [18]
  growth inhibition: 99% (active)
[8]; at 50.0 µM
  growth inhibition: 99.5% (active)
[9]; at 1.2 µM
  growth inhibition: 5%
[9]; at 3.7 µM
  growth inhibition: 5%
[9]; at 11.0 µM
  growth inhibition: 21%
[9]; at 33.0 µM
  growth inhibition: 99% (active)
[9]; at 100.0 µM
  growth inhibition: 99% (active)
[10]; [17]
  growth inhibition: 8%
[10]; [18]
  growth inhibition: 99% (active)
[10]; at 50.0 µM
  growth inhibition: 99.2% (active)
[11]; at 1.2 µM
  growth inhibition: 33%
[11]; at 3.7 µM
  growth inhibition: 40%
[11]; [17]
  growth inhibition: 14%
[11]; at 11.0 µM
  growth inhibition: 92% (active)
[11]; at 33.0 µM
  growth inhibition: 99% (active)
[11]; [18]
  growth inhibition: 98% (active)
[11]; at 50.0 µM
  growth inhibition: 99.3% (active)
[11]; at 100.0 µM
  growth inhibition: 99% (active)
[12]; at 1.2 µM
  growth inhibition: 29%
[12]; at 3.7 µM
  growth inhibition: 73% (active)
[12]; at 11.0 µM
  growth inhibition: 99% (active)
[12]; at 33.0 µM
  growth inhibition: 100% (active)
[12]; at 100.0 µM
  growth inhibition: 100% (active)
[13]; at 1.2 µM
  growth inhibition: 8%
[13]; at 3.7 µM
  growth inhibition: 20%
[13]; at 11.0 µM
  growth inhibition: 75% (active)
[13]; at 33.0 µM
  growth inhibition: 99% (active)
[13]; at 100.0 µM
  growth inhibition: 99% (active)
[14]; at 1.2 µM
  growth inhibition: 36%
[14]; at 3.7 µM
  growth inhibition: 47%
[14]; at 11.0 µM
  growth inhibition: 95% (active)
[14]; at 33.0 µM
  growth inhibition: 99% (active)
[14]; at 100.0 µM
  growth inhibition: 99% (active)
[15]; [17]
  growth inhibition: 84% (active)
[15]; [18]
  growth inhibition: 99% (active)
[15]; at 50.0 µM
  growth inhibition: 99.4% (active)
[16]; at 1.2 µM
  growth inhibition: 33%
[16]; at 3.7 µM
  growth inhibition: 48%
[16]; at 11.0 µM
  growth inhibition: 85% (active)
[16]; at 33.0 µM
  growth inhibition: 99% (active)
[16]; at 100.0 µM
  growth inhibition: 99% (active)
